Bioassay records as filed in PubChem.
SMARCA2 activ: SMARCA2 (BRM) function activators, primary screen, cell-based, luminescence, high throughput; MG213 cells, MMTV-luciferase reporter, dexamethasone, overnight; AID 652017, 2013; 1% of 370,000 active; activation, % at 9.1 µM; in the data active means activation above about 7.8%
CDK5 inh: inhibitors of human CDK5/p35 kinase, primary screen, biochemical, single concentration | 0.01% of 330,000 active | Recombinant CDK5/p35, ADP-Glo luminescence, 60 min | Cyclin-dependent kinase 5 (Homo sapiens) + Cyclin-dependent kinase 5 activator 1 (Homo … | inhibition, % at 10 µM;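 active means highest replicate inhibition of at least 50% and at least 75% of replicates reaching 50%; inconclusive means only one of the two criteria met; inactive means both criteria failed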
Rtt109 HAT inh: inhibitors of C. albicans Rtt109/Vps75 HAT, primary screen, biochemical, ThioGlo CoA-SH fluorescence, plate reader; Histone acetyltransferase RTT109 (Candida albicans (strain SC5314 / ATCC MYA-2876)), …; purified Rtt109/Vps75, 4 h; inhibition, % at 34.9 µM; 0.16% of 330,000 active;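 active means inhibition of at least 50% in every replicate; inconclusive means best replicate reaches 50% inhibition but some replicates fall short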
Target sequence (Q5AAJ8 whole entry, looked up): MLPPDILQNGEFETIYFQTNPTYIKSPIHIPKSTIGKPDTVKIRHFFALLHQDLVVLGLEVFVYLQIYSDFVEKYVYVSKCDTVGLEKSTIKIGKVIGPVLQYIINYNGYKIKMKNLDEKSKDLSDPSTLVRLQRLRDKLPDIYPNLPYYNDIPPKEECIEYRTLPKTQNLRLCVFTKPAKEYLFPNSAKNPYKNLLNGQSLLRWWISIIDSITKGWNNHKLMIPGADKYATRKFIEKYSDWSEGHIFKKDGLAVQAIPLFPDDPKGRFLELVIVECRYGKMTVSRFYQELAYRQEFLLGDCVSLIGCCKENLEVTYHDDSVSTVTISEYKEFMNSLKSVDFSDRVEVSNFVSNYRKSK
dFosB act-1: activators of delta FosB homodimer, primary screen, biochemical, fluorescence polarization, TAMRA-CDK5 oligo, single point. activation, % at 25 µM. 0.99% of 340,000 active. purified delta FosB; percent of positive-control signal above neutral wells. AID 493131, 2011;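 active means mean activation above about 17%, with every replicate also reaching it, limit read from the data, passing the limit was not always enough; inconclusive means only one of the two conditions met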
Target sequence (P13346 whole entry, looked up): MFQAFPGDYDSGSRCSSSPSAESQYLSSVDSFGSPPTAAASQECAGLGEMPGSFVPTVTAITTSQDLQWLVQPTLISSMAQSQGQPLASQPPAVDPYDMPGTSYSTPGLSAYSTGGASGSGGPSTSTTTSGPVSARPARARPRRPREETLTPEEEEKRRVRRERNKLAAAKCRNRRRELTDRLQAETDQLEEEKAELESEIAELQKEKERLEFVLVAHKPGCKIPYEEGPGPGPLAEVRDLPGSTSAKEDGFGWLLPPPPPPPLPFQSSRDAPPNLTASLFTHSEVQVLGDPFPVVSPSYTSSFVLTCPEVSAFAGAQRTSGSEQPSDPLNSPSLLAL
esBAF inh: Bmi1 luciferase reporter increase in mESCs, primary screen, esBAF inhibitor project, mouse ES cells, Bmi1 luciferase knock-in, single point | 24 h; 100% = twice the neutral-well signal | reporter increase, % at 12.5 µM | 2% of 350,000 active; in the data active means activation above about 40%; inconclusive means no clear call, values can overlap the other calls;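 further: a rise in the Bmi1 reporter signal indicates esBAF inhibition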
DYRK1A inh: rat Dyrk1A kinase inhibitors, primary screen, biochemical, single point, plate reader | Dual specificity tyrosine-phosphorylation-regulated kinase 1A (Rattus norvegicus), Q63470 | ADP-Glo luminescence, NFATc1 peptide | inhibition, % at 12.5 µM | 0.43% of 310,000 active | AID 504441, 2011; in the data active means inhibition above about 50%
dFosB act-2: activators of mouse delta FosB DNA binding, confirmation, biochemical, fluorescence polarization, TAMRA-CDK5 oligo, cherry-picked samples; shares compounds with dFosB act-1; purified delta FosB; normalised: neutral wells 0, positive control 100; activation, % at 24.9 µM; 2,400 tested, under 10 active; AID 588690, 2011;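 active means highest replicate activation at or above 34% and every replicate reaching that threshold; inconclusive means meets only one of the two criteria; inactive means meets neither criterion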;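 further: higher polarization means more probe DNA bound by delta FosB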
Large screens that a line does not name were inactive (follow-up assays come after a bar, where shown). In the library only some 3.2% were active in any assay of this set; here they are far more common.

Cc1noc(C)c1NC(=O)N(C)C[C@H]1Oc2ccc(NS(=O)(=O)c3cn(C)cn3)cc2CC(=O)N([C@H](C)CO)C[C@@H]1C	none (no result: SMARCA2 activ, CDK5 inh, Rtt109 HAT inh, dFosB act-1, DYRK1A inh)
O=c1[nH]c(SCc2ccc(F)cc2)nc2c1cnn2-c1ccc(F)cc1	dFosB act-1 35.0 | dFosB act-2 inactive
CC(=O)c1ccc(NC(=O)c2cccc(N3C(=O)c4ccccc4C3=O)c2)cc1	dFosB act-1 78.1 (no result: SMARCA2 activ, esBAF inh) | dFosB act-2 inactive
CC(=O)N1[C@H](C(=O)NC2CCCCC2)[C@@H](CO)[C@@H]2Cn3c(cccc3=O)[C@@H]21	none (no result: SMARCA2 activ, CDK5 inh, Rtt109 HAT inh, dFosB act-1, DYRK1A inh)
O=C(NC1CCCCC1)C(c1ccc(F)cc1)N(Cc1cccs1)C(=O)CN1C(=O)c2ccccc2S1(=O)=O (centres undefined)	dFosB act-1 28.7 (no result: esBAF inh) | dFosB act-2 inactive
CC1(C)Cc2c(sc(NC(=O)COc3ccc(Cl)cc3)c2C(N)=O)C(C)(C)N1	dFosB act-1 79.8 | dFosB act-2 inactive
C=CCNc1ncnc2c1cnn2-c1cccc(C)c1	none
C[C@@H]1CN([C@H](C)CO)C(=O)CCCn2cc(nn2)CO[C@@H]1CN(C)C(=O)Nc1ccc(N2CCCCC2)cc1	none (no result: SMARCA2 activ, CDK5 inh, Rtt109 HAT inh, dFosB act-1, DYRK1A inh)
COc1ccc(Cn2c(SCc3ccccc3C)nc3cc(OC)c(OC)cc3c2=N)cc1	dFosB act-1 45.3 | dFosB act-2 inactive
CCC(=O)Nc1nc2ccc3sc(C)nc3c2s1	none (no result: esBAF inh, DYRK1A inh)
CC(C)NC(=O)Nc1ccc2c(c1)CC(=O)N([C@@H](C)CO)C[C@H](C)[C@@H](CN(C)CC1CC1)O2	none (no result: SMARCA2 activ, CDK5 inh, Rtt109 HAT inh, dFosB act-1, DYRK1A inh)
CCCNC(=O)C[C@@H]1C[C@@H]2c3cc(NC(=O)C4CCOCC4)ccc3O[C@@H]2[C@@H](CO)O1	none (no result: SMARCA2 activ, CDK5 inh, Rtt109 HAT inh, dFosB act-1, DYRK1A inh)
C[C@@H]1CN([C@@H](C)CO)S(=O)(=O)c2ccc(C#CC3(O)CCCC3)cc2O[C@@H]1CN(C)C(=O)Nc1ccccc1	none (no result: SMARCA2 activ, CDK5 inh, Rtt109 HAT inh, dFosB act-1, DYRK1A inh)
CO[C@@H]1CN(C)C(=O)c2cc(NS(=O)(=O)c3ccccc3)ccc2OC[C@@H](C)N(Cc2ccccn2)C[C@@H]1C	none (no result: SMARCA2 activ, CDK5 inh, Rtt109 HAT inh, dFosB act-1, DYRK1A inh)
Cc1noc(C)c1NC(=O)Nc1cccc2c1O[C@H](CN(C)S(=O)(=O)c1ccc(Cl)cc1)[C@H](C)CN([C@H](C)CO)C2=O	none (no result: SMARCA2 activ, CDK5 inh, Rtt109 HAT inh, dFosB act-1, DYRK1A inh)
CN(C)C(=O)C[C@@H]1C[C@@H]2c3cc(NC(=O)c4ccc5c(c4)OCO5)ccc3O[C@@H]2[C@@H](CO)O1	none (no result: SMARCA2 activ, CDK5 inh, Rtt109 HAT inh, dFosB act-1, DYRK1A inh)
COc1ccc2nc3sc(C(=O)N4CCN(C)CC4)cc3cc2c1	none
COc1ccc(-c2nc(-c3ccncc3)no2)c(OC)c1	none
O=C(O)C1CCN(C(=O)c2ccco2)CC1	none
COc1cccc(-c2nnc(NC(=O)c3cccs3)s2)c1	dFosB act-1 34.5 (no result: esBAF inh) | dFosB act-2 inactive
CCCSc1nc2c(cnn2-c2ccc(F)cc2)c(=O)[nH]1	dFosB act-1 47.9 | dFosB act-2 inactive
COc1cc(OC)cc(C(=O)/C=C2\Sc3ccccc3N2C)c1	none
O=C(Nc1nc(-c2ccc3ccccc3c2)cs1)c1ccc(N2C(=O)CCC2=O)cc1	dFosB act-1 45 | dFosB act-2 inactive
CCOC(=O)c1c(C)oc2c1c(CN1CCN(C(=O)OCC)CC1)c(O)c1ccccc12	none (no result: esBAF inh, DYRK1A inh)
CCCc1cc(-c2[nH]ncc2-c2ccc3c(c2)OCCCO3)c(O)cc1OC	none (no result: CDK5 inh, Rtt109 HAT inh, dFosB act-1, esBAF inh, DYRK1A inh)
COc1ccc(/C=N/n2c(N)nc3ccccc32)cc1OC	none
O=C(CSc1nnc(-c2ccc(Br)cc2)o1)Nc1cccc2ccccc12	dFosB act-1 29.9 | dFosB act-2 inactive
COc1cccc2sc(N(CCCN(C)C)C(=O)c3ccc(S(=O)(=O)N4CCc5ccccc5C4)cc3)nc12	dFosB act-1 30.1 (no result: esBAF inh) | dFosB act-2 inactive
O=C(/C=C/c1ccccc1)Nc1ccc(Br)cn1	dFosB act-1 23 (no result: esBAF inh, DYRK1A inh) | dFosB act-2 inactive
CCOc1cccc2sc(N(CCCN(C)C)C(=O)c3ccc(S(=O)(=O)N(C)Cc4ccccc4)cc3)nc12	dFosB act-1 24.1 | dFosB act-2 inactive
O=C(CNC(=O)c1cccc(Br)c1)N/N=C/c1ccc2c(c1)OCO2	dFosB act-1 18.4 | dFosB act-2 inactive
COc1ccccc1NC(=O)c1ccc(NC(=O)Cc2n[nH]c(=O)c3ccccc23)cc1	dFosB act-1 25.0 | dFosB act-2 inactive
CCCNc1c(NS(=O)(=O)c2ccc(C3CCCCC3)cc2)c(=O)oc2ccccc12	dFosB act-1 82 (no result: SMARCA2 activ) | dFosB act-2 inactive
CCN(CC)C(=S)SC1=CCS(=O)(=O)C1	none (no result: esBAF inh)
Oc1ccc(Br)cc1-c1cc(-c2ccc(Cl)cc2)n[nH]1	dFosB act-1 27.8 (no result: esBAF inh) | dFosB act-2 inactive
O=C(N1CCOCC1)N1CCN(c2nc(-c3ccccc3)cs2)CC1	none
CCC(CC)C(=O)Nc1cccc(S(=O)(=O)c2cccc(NC(=O)C(CC)CC)c2)c1	dFosB act-1 16.9 | dFosB act-2 inactive
C[C@@H]1CN([C@@H](C)CO)C(=O)c2cc(NS(=O)(=O)c3ccc(Cl)cc3)ccc2O[C@H]1CN(C)CC1CC1	none (no result: SMARCA2 activ, CDK5 inh, Rtt109 HAT inh, dFosB act-1, DYRK1A inh)
CC(=N)c1c(O)c2ccccc2oc1=O	none (no result: esBAF inh)
Cc1ccc(CNC(=O)c2ccc(NC(=O)CCS(=O)(=O)c3cccs3)cc2)cc1	dFosB act-1 20.5 | dFosB act-2 inactive
COc1ccc(NC(=O)c2oc3ccccc3c2NC(=O)c2ccco2)cc1	dFosB act-1 21 | dFosB act-2 inactive
CNc1cncc(-c2cccc(O)c2)n1	none (no result: CDK5 inh, Rtt109 HAT inh, dFosB act-1, DYRK1A inh)
COc1ccc(C(=O)NC(=S)Nc2ccc(NC(=O)c3ccco3)cc2)cc1[N+](=O)[O-]	dFosB act-1 29 (no result: esBAF inh) | dFosB act-2 inactive
C/C(=N/O)c1ccc2c(c1)OCCOCCOc1cc(/C(C)=N/O)ccc1OCCOCCO2	dFosB act-1 21.4 (no result: esBAF inh) | dFosB act-2 inactive
O=C(NCc1ccc(F)cc1)c1cccs1	none
Cc1ccc(NC(=O)C2CC(=O)n3c(nc4ccccc43)N2)cc1C (centres undefined)	dFosB act-1 31.1 (no result: esBAF inh) | dFosB act-2 inactive
